According to the supplement of paper PMC10849652:
The full data set covers some 8,800 targets. This sample favours those with a hit. About 0.5% of all pairs of compound and target were hits. Unmarked numbers belong to inactive results.

Tests used:
Experiment in all cases: log2 fold change, soluble protein after heating vs DMSO (PISA); higher = thermal stabilisation; K562 lysate, 10 uM; active = over 0.2 and 3.5 SD of the protein, either way, in both replicates (recomputed)
nilotinib = compound: Cc1cn(-c2cc(NC(=O)c3ccc(C)c(Nc4nccc(-c5cccnc5)n4)c3)cc(C(F)(F)F)c2)cn1 [nilotinib]
How it was run: (§1)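 Dounce homogenisation of K562 pellets in PBS pH 7.4 with 1 mM MgCl2 produced a crude extract, used at 1 mg/mL protein. Exposure to 10 μM compound lasted 30 min, and aliquots were then heated for 3 min across 48°C-58°C, pooled and brought to 0.5% NP-40 at 4°C. The supernatant after 21,000xg for 90 min was quantified by TMTpro 16plex LC-MS/MS with channel sums equalised. Duplicate values are given as log-two fold change in thermal stability relative to solvent controls.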

[1] = compound: Cc1nc(Nc2n[nH]c3c2CN(C(=O)N[C@H](CN(C)C)c2ccccc2)C3(C)C)c2sccc2n1
How it was run: as §1

dasatinib = compound: Cc1nc(Nc2ncc(C(=O)Nc3c(C)cccc3Cl)s2)cc(N2CCN(CCO)CC2)n1 [dasatinib]
How it was run: as §1

[2] = compound: Cc1ncc(-c2ccnc(Nc3ccc(S(C)(=O)=O)cc3)n2)n1C(C)C
How it was run: as §1

[3] = compound: Cn1cc(-c2ccc3c(c2)CCN3C(=O)Cc2cccc(C(F)(F)F)c2)c2c(N)ncnc21
How it was run: as §1

quisinostat = compound: Cn1cc(CNCC2CCN(c3ncc(C(=O)NO)cn3)CC2)c2ccccc21 [quisinostat]
How it was run: as §1

tipifarnib = compound: Cn1cncc1[C@@](N)(c1ccc(Cl)cc1)c1ccc2c(c1)c(-c1cccc(Cl)c1)cc(=O)n2C [tipifarnib]
How it was run: as §1

[4] = compound: NC(=O)Nc1cc(-c2cccc(F)c2)sc1C(=O)N[C@H]1CCCNC1
How it was run: as §1

[5] = compound: NC(=O)c1cnc(N[C@@H]2CCCC[C@@H]2N)nc1Nc1cccc(-n2nccn2)c1
How it was run: as §1

[6] = compound: NC1(c2ccc(-c3nc4ccn5c(=O)[nH]nc5c4cc3-c3ccccc3)cc2)CCC1
How it was run: as §1

[7] = compound: NCC(=O)Nc1ccc(-n2nc(C(F)(F)F)cc2-c2ccc3c(ccc4ccccc43)c2)cc1
How it was run: as §1

vorinostat = compound: O=C(CCCCCCC(=O)Nc1ccccc1)NO [vorinostat]
How it was run: as §1

silmitasertib = compound: O=C(O)c1ccc2c(c1)nc(Nc1cccc(Cl)c1)c1ccncc12 [silmitasertib]
How it was run: as §1

[8] = compound: O=C1NC(=O)C(c2cnc3ccccn23)=C1c1cn2c3c(cc(F)cc13)CN(C(=O)N1CCCCC1)CC2
How it was run: as §1

entospletinib = compound: c1cn2cc(-c3ccc4cn[nH]c4c3)nc(Nc3ccc(N4CCOCC4)cc3)c2n1 [entospletinib]
How it was run: as §1

Sequence of UniProt Q14166 (Q14166 whole entry, looked up): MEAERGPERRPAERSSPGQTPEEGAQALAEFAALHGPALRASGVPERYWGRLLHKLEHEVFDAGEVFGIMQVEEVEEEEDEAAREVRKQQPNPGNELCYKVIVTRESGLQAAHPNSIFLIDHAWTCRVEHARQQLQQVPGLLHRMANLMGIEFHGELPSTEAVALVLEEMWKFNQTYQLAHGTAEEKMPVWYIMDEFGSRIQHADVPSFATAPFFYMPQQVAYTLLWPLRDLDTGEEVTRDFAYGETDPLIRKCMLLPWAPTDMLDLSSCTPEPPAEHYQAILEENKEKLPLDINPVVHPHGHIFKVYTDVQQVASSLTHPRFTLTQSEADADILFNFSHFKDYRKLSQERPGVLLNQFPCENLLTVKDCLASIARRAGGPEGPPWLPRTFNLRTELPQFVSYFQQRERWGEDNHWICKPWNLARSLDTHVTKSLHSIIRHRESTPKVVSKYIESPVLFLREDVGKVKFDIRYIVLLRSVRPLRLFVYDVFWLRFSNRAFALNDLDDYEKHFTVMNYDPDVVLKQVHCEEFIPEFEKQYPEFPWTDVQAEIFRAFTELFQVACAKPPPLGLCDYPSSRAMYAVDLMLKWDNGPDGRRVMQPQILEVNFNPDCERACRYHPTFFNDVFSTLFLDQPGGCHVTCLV
Sequence of UniProt Q96F44 (Q96F44 whole entry, looked up): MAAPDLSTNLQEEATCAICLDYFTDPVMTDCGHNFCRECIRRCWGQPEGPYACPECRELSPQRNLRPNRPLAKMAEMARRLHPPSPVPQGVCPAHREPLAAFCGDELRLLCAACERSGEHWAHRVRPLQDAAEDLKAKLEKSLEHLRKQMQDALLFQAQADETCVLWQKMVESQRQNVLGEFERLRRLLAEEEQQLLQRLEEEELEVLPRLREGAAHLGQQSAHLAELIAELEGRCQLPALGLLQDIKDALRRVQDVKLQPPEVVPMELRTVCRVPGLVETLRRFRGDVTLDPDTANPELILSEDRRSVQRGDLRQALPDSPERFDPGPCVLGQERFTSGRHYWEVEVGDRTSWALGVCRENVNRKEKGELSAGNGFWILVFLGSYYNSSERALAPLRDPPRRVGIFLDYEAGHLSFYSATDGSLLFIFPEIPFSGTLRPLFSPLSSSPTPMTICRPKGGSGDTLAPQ
Sequence of UniProt Q13509 (Q13509 whole entry, looked up): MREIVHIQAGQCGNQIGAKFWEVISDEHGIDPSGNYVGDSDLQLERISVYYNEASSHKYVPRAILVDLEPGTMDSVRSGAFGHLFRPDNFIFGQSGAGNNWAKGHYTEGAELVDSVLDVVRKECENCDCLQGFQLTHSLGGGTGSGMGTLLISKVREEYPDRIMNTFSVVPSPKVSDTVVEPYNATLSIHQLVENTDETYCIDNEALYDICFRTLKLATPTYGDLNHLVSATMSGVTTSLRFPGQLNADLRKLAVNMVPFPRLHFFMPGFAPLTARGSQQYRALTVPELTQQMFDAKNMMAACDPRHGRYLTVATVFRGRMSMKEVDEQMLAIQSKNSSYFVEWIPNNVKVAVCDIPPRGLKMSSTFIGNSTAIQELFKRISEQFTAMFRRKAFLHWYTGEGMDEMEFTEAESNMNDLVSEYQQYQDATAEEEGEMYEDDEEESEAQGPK
Sequence of UniProt Q15813 (Q15813 whole entry, looked up): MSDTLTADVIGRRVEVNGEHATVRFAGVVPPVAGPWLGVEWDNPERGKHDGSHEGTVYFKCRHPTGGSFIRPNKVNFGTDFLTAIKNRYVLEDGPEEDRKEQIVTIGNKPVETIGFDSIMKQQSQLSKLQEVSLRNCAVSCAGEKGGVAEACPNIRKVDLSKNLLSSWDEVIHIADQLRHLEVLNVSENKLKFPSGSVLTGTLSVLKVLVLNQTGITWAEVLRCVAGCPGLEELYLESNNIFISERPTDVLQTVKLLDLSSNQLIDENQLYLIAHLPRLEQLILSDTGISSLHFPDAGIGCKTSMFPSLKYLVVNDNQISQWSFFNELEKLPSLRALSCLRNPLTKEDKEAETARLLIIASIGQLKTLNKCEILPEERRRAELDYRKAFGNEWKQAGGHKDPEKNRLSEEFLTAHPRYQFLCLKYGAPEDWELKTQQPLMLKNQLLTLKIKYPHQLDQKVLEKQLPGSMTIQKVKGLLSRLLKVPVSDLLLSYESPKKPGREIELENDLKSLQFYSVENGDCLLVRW
Sequence of UniProt Q9Y2W6 (Q9Y2W6 whole entry, looked up): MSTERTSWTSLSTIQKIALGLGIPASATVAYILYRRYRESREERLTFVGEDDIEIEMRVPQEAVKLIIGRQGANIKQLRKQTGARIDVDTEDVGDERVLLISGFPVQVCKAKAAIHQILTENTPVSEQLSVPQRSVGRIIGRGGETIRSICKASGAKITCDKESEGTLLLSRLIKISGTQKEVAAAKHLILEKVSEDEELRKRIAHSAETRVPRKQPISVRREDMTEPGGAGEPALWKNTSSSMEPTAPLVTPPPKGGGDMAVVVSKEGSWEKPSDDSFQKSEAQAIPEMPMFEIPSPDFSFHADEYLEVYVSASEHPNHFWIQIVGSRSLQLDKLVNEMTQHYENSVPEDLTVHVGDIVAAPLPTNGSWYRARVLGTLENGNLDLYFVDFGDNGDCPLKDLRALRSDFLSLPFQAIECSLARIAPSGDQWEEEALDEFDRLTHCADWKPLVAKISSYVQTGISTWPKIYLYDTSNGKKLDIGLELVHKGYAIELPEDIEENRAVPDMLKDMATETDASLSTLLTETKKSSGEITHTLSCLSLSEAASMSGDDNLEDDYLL
Sequence of UniProt Q9UNS1 (Q9UNS1 whole entry, looked up): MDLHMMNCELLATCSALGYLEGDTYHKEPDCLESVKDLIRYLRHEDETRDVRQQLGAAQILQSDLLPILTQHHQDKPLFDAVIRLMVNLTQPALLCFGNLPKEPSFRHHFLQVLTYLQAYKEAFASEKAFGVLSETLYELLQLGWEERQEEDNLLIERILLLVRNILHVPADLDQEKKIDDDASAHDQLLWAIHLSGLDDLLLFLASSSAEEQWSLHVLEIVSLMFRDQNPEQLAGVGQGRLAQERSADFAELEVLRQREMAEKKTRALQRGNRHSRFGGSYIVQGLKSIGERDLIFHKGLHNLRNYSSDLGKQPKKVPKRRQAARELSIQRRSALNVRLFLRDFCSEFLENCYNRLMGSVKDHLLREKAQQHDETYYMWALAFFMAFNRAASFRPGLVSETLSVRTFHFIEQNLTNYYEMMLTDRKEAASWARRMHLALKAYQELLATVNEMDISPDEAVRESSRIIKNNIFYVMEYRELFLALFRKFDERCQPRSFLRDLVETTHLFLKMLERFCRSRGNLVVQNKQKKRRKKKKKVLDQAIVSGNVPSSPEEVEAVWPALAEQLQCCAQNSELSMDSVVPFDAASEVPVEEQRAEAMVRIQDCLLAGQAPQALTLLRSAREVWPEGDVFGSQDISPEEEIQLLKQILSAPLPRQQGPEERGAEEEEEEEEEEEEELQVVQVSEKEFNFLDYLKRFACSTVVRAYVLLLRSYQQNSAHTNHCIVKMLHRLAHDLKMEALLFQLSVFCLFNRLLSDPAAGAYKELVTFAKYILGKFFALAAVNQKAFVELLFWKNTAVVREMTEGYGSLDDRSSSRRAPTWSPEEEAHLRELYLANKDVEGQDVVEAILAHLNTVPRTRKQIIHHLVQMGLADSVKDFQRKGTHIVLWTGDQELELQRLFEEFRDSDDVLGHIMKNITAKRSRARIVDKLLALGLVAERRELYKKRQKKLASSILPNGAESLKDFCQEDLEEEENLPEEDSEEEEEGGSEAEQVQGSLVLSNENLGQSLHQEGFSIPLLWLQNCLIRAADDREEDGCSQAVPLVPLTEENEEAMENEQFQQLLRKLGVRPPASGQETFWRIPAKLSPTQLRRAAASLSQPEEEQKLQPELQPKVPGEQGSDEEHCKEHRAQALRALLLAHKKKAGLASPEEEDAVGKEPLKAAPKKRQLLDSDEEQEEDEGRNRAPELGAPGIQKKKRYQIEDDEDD
Sequence of UniProt Q86SX3 (Q86SX3 whole entry, looked up): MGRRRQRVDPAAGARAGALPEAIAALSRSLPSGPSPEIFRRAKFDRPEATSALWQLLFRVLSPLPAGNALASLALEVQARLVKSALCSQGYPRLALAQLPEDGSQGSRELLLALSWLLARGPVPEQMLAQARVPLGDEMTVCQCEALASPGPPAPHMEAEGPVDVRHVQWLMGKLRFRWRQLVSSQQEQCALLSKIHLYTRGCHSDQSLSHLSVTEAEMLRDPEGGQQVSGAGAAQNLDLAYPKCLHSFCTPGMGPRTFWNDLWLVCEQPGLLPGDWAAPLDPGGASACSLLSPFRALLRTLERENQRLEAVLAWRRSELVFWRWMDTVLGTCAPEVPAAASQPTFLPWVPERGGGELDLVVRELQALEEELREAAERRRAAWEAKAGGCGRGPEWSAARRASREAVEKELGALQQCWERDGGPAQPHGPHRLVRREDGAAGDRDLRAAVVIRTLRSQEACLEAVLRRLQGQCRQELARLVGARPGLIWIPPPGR

Row | Target | log2 fold change (nilotinib) | log2 fold change [1] | log2 fold change (dasatinib) | log2 fold change [2] | log2 fold change [3] | log2 fold change (quisinostat) | log2 fold change (tipifarnib) | log2 fold change [4] | log2 fold change [5] | log2 fold change [6] | log2 fold change [7] | log2 fold change (vorinostat) | log2 fold change (silmitasertib) | log2 fold change [8] | log2 fold change (entospletinib)
1 | TBK1 (UniProt Q9UHD2) | -0.003 | 0.618 (active) | 0.029 | 0.125 | 0.251 | -0.097 | -0.026 | 0.209 | 0.032 | -0.074 | -0.04 | -0.361 | 0.189 | 0.125 | 0.204
2 | TRIM11 (UniProt Q96F44) | -0.019 | 0.053 | -0.021 | 0.055 | 0.023 | -0.104 | -0.015 | -0.019 | -0.004 | -0.023 | 0.018 | -0.222 (active) | 0.046 | -0.035 | -0.045
3 | TBCE (UniProt Q15813) | -0.001 | -0.008 | -0.012 | -0.01 | 0.049 | -0.025 | -0.005 | 0.033 | 0.015 | -0.041 | -0.029 | -0.27 (active) | 0.018 | -0.025 | 0.021
4 | TUBB3 (UniProt Q13509) | 0.029 | -0.028 | -0.027 | -0.003 | 0.024 | -0.004 | -0.013 | 0.039 | 0.006 | 0.006 | -0.012 | -0.688 (active) | 0.04 | 0.006 | -0.002
5 | TPM1 (UniProt H7BYY1) | 0.014 | -0.111 | -0.023 | 0.028 | 0.02 | 0.101 | 0.059 | -0.017 | 0.013 | 0.033 | 0.057 | 0.136 | -0.024 | -0.049 | 0.008
6 | TIMELESS (UniProt Q9UNS1) | 0.018 | -0.039 | -0.082 | 0.024 | 0.005 | -0.137 | -0.052 | 0.045 | 0.029 | -0.035 | 0 | -0.412 (active) | 0.018 | 0.062 | 0.017
7 | TTLL12 (UniProt Q14166) | 0.015 | -0.012 | -0.028 | -0.027 | -0.006 | -0.015 | 0.008 | 0.067 | 0.001 | -0.013 | -0.021 | -0.426 (active) | 0.092 | 0.02 | 0.049
8 | TDRKH (UniProt Q9Y2W6) | -0.01 | -0.077 | -0.059 | 0.018 | 0.028 | -0.087 | -0.048 | 0.041 | 0.003 | 0.067 | -0.031 | -0.223 | 0.024 | -0.052 | 0.056
9 | TEDC1 (UniProt Q86SX3) | 0.015 | -0.016 | 0.087 | -0.038 | 0.05 | 0.161 | -0.049 | -0.074 | 0.104 | -0.022 | – | -0.356 (active) | 0.068 | -0.012 | -0.032
